Measured values taken from ChEMBL document CHEMBL1961873, “Compounds: GSK PKIS; Assays: Nanosyn kinase panel” (2012).

How the values were obtained:
[1] = molecular target: Protein kinase C gamma type (Homo sapiens) (UniProt P05129); settings: at 1 µM;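 also: each value is an averaged percent inhibition of the enzyme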
[2] = molecular target: T1, Protein kinase C iota type (Homo sapiens) (UniProt P41743); settings: at 0.1 µM
T1 sequence (whole entry): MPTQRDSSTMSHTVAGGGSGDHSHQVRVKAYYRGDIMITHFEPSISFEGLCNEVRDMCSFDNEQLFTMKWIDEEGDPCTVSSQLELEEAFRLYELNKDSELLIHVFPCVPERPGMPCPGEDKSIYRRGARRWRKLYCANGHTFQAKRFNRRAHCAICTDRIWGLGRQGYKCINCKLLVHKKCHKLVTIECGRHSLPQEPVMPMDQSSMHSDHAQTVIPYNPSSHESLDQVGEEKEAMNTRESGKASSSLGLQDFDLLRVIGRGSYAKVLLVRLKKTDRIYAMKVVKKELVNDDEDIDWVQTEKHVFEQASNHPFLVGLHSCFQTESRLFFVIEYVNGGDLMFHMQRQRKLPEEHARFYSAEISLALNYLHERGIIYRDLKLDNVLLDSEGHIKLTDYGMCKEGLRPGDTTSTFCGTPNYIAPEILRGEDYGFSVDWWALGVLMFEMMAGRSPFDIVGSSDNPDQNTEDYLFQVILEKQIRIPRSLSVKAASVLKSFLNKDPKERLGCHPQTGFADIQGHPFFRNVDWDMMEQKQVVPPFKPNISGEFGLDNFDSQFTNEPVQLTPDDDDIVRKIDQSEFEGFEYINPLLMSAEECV

[3] = molecular target: T1, Protein kinase C iota type (Homo sapiens); settings: at 1 µM
[4] = molecular target: Protein kinase C theta type (Homo sapiens) (UniProt Q04759); settings: at 0.1 µM
[5] = molecular target: Protein kinase C theta type (Homo sapiens) (UniProt Q04759); settings: at 1 µM
[6] = molecular target: Protein kinase C beta type (Homo sapiens) (UniProt P05771); settings: at 0.1 µM
[7] = molecular target: Protein kinase C beta type (Homo sapiens) (UniProt P05771); settings: at 1 µM
[8] = molecular target: T2, Serine/threonine-protein kinase D1 (Homo sapiens) (UniProt Q15139); settings: at 0.1 µM
T2 sequence (whole entry): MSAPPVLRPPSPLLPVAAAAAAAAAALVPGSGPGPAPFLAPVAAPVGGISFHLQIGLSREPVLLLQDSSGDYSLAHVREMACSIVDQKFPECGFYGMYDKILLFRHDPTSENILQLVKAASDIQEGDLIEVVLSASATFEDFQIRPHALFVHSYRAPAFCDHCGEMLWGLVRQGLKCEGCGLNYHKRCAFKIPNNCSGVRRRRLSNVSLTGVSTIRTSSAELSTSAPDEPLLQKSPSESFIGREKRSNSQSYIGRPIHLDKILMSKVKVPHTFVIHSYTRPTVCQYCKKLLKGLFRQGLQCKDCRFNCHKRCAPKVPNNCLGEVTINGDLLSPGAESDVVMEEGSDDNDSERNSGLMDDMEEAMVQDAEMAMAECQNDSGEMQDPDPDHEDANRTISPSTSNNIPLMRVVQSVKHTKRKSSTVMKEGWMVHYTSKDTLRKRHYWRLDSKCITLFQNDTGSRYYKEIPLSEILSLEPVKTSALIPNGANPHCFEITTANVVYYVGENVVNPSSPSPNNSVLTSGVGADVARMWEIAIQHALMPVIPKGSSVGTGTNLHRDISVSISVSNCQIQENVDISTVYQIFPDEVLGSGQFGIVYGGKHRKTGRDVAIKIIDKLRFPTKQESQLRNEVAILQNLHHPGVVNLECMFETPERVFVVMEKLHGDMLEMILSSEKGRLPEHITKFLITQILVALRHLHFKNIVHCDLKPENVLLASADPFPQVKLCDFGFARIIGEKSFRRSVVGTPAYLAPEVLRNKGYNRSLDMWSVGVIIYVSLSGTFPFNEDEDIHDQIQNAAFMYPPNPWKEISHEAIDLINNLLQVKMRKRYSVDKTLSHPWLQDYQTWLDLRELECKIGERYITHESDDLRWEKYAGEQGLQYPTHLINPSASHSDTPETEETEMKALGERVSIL

[9] = molecular target: T2, Serine/threonine-protein kinase D1 (Homo sapiens); settings: at 1 µM
[10] = molecular target: T3, Serine/threonine-protein kinase D2 (Homo sapiens) (UniProt Q9BZL6); settings: at 0.1 µM
T3 sequence (whole entry): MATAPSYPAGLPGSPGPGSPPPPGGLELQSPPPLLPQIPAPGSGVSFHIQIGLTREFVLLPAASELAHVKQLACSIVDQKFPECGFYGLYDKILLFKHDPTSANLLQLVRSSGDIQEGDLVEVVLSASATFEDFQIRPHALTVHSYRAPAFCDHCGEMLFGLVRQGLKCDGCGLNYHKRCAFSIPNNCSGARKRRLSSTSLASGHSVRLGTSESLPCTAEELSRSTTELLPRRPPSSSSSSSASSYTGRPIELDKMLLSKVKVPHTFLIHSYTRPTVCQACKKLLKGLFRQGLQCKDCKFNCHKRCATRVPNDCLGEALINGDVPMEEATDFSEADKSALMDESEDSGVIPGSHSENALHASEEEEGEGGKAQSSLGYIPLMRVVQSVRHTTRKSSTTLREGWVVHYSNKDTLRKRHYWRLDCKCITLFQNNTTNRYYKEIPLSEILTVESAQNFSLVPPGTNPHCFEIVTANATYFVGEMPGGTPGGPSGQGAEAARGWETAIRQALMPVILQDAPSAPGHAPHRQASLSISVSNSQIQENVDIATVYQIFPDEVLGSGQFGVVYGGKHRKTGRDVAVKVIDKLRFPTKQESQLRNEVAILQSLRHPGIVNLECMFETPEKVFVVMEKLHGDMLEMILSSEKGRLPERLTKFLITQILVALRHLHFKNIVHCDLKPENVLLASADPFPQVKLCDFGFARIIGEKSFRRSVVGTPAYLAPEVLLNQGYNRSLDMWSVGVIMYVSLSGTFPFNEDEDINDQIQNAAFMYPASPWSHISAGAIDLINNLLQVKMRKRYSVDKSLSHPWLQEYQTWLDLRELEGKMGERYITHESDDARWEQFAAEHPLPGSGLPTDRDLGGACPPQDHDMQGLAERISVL

[11] = molecular target: T3, Serine/threonine-protein kinase D2 (Homo sapiens); settings: at 1 µM
[12] = molecular target: T4, Serine/threonine-protein kinase D3 (Homo sapiens) (UniProt O94806); settings: at 0.1 µM
T4 sequence (whole entry): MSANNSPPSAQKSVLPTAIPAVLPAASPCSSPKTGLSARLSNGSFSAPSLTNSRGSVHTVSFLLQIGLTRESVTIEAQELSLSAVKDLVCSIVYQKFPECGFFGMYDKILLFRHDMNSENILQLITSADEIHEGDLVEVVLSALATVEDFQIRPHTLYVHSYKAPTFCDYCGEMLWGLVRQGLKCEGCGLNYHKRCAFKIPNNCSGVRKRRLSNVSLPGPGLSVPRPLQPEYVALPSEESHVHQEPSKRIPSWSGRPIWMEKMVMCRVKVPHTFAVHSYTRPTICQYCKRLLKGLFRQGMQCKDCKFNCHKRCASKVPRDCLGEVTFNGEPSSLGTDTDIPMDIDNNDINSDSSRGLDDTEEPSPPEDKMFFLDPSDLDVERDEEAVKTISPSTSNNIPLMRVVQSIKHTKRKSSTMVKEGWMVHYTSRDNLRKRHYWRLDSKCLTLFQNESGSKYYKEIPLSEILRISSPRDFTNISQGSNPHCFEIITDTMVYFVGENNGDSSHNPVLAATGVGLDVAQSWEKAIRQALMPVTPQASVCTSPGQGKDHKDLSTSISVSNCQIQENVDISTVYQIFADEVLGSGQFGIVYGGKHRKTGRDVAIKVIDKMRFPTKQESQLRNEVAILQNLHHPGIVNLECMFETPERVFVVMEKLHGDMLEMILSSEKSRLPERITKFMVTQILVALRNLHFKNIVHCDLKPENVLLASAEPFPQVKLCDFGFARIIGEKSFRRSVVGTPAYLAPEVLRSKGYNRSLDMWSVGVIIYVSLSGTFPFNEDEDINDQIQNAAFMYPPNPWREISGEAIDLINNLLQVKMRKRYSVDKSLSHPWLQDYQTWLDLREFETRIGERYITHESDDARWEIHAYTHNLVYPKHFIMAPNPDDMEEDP

[13] = molecular target: T4, Serine/threonine-protein kinase D3 (Homo sapiens); settings: at 1 µM
[14] = molecular target: T5, cGMP-dependent protein kinase 1 (Homo sapiens) (UniProt Q13976); settings: at 0.1 µM
T5 sequence (whole entry): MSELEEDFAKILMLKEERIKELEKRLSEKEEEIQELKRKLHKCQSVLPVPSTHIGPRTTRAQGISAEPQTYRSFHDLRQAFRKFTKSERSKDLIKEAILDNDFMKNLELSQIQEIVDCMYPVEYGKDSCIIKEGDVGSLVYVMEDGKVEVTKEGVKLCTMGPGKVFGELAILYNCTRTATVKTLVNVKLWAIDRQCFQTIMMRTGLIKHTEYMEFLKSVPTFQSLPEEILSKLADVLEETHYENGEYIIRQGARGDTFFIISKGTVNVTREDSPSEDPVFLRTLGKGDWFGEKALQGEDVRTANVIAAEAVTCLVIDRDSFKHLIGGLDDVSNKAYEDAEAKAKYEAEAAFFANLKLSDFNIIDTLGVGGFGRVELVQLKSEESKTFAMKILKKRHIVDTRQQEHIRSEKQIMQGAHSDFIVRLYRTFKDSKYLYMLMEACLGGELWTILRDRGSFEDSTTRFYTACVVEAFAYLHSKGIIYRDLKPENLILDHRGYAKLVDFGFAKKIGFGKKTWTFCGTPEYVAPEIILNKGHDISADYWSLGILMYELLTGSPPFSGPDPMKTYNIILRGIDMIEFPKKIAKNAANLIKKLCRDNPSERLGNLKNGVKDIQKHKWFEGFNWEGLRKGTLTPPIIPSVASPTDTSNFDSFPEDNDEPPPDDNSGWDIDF

[15] = molecular target: T5, cGMP-dependent protein kinase 1 (Homo sapiens); settings: at 1 µM
[16] = molecular target: T6, cGMP-dependent protein kinase 2 (Homo sapiens) (UniProt Q13237); settings: at 0.1 µM
T6 sequence (whole entry): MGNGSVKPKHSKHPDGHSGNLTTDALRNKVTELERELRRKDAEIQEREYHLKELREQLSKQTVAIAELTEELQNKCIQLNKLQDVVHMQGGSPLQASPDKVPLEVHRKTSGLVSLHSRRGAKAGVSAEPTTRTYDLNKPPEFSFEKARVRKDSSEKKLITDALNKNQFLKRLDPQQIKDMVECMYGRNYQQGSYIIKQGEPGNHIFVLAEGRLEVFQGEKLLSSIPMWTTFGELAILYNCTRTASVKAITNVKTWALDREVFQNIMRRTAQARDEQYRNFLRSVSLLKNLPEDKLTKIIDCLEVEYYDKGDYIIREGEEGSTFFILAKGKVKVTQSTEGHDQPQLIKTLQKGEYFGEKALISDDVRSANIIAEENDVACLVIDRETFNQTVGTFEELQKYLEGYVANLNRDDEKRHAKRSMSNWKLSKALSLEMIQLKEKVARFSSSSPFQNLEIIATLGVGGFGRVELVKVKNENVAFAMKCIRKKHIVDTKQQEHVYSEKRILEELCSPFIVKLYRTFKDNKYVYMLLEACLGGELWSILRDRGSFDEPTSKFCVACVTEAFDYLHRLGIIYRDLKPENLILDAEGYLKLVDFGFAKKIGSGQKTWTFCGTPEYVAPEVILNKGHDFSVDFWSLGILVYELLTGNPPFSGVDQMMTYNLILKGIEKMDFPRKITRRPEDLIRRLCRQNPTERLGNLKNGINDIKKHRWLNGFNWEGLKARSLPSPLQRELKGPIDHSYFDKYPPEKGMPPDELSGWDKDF

[17] = molecular target: T6, cGMP-dependent protein kinase 2 (Homo sapiens); settings: at 1 µM
[18] = molecular target: T7, cAMP-dependent protein kinase catalytic subunit PRKX (Homo sapiens) (UniProt P51817); settings: at 0.1 µM
T7 sequence (whole entry): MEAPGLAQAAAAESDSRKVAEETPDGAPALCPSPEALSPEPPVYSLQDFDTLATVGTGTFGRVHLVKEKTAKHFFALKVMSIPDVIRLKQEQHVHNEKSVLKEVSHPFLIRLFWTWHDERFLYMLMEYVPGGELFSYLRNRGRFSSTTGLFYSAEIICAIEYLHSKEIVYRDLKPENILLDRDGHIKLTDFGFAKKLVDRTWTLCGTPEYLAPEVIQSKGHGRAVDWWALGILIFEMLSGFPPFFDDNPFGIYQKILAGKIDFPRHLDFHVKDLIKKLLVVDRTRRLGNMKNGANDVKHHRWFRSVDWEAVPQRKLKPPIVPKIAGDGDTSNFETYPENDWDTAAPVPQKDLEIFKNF

[19] = molecular target: T7, cAMP-dependent protein kinase catalytic subunit PRKX (Homo sapiens); settings: at 1 µM
[20] = molecular target: Rho-associated protein kinase 1 (Homo sapiens) (UniProt Q13464); settings: at 0.1 µM;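 also: values are mean percent inhibition of ROCK1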
Rho-associated protein kinase 1 (Homo sapiens), sequence (Q13464 2-1354 limits assumed): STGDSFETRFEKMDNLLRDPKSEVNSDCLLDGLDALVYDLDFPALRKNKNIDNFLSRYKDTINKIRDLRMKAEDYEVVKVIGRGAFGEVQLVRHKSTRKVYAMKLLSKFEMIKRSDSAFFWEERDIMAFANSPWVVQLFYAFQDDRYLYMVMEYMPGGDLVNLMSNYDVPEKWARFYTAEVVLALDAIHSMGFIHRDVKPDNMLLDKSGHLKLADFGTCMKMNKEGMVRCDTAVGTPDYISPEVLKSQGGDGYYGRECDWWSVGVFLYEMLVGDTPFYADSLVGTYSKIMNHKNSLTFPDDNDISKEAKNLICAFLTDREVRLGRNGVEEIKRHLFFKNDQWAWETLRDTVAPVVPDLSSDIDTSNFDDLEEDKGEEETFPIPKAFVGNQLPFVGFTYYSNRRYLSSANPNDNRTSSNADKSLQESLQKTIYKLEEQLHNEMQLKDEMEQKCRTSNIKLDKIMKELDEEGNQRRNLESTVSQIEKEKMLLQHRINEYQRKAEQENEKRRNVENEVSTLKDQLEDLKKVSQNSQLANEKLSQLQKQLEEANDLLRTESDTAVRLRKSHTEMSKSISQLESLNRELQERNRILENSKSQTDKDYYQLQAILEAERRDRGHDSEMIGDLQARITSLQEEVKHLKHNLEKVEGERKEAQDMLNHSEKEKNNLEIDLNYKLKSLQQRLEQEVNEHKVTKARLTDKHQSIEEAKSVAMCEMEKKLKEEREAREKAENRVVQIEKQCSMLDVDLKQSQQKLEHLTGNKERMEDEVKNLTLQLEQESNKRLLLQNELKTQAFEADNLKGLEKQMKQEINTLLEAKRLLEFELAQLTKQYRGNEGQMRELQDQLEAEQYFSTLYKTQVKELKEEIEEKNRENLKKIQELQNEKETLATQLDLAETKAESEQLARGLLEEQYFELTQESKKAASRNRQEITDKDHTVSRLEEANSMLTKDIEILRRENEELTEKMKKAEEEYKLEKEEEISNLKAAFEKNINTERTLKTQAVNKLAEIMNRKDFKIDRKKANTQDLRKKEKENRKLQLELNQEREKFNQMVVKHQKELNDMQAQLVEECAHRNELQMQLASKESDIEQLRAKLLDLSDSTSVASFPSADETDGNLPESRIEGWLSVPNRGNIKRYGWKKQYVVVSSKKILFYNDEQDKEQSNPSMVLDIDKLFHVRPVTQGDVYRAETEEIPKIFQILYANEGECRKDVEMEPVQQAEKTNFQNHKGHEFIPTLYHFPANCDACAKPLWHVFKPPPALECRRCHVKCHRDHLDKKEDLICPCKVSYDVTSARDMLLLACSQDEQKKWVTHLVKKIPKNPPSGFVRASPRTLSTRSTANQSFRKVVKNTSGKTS

Protein kinase C theta type (Homo sapiens), sequence (Q04759 whole entry, looked up): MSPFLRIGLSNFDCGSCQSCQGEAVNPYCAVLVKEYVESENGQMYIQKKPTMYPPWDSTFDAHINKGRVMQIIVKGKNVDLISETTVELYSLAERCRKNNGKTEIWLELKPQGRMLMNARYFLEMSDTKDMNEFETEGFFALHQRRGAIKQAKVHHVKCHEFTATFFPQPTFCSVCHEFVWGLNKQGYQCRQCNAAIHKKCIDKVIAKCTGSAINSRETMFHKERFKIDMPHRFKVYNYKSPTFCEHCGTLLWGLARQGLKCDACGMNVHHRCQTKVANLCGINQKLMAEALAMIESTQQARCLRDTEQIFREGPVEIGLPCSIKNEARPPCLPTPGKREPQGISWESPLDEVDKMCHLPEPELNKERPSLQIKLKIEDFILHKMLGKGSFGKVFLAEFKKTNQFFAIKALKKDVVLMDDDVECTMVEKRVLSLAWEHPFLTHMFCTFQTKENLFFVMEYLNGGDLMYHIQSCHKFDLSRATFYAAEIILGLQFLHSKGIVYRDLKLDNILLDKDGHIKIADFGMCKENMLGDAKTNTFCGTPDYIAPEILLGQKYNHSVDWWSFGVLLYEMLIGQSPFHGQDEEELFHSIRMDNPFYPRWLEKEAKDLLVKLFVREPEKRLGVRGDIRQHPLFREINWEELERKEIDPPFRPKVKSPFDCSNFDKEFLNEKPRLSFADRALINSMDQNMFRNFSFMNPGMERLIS
Protein kinase C beta type (Homo sapiens), sequence (P05771 2-671 limits assumed): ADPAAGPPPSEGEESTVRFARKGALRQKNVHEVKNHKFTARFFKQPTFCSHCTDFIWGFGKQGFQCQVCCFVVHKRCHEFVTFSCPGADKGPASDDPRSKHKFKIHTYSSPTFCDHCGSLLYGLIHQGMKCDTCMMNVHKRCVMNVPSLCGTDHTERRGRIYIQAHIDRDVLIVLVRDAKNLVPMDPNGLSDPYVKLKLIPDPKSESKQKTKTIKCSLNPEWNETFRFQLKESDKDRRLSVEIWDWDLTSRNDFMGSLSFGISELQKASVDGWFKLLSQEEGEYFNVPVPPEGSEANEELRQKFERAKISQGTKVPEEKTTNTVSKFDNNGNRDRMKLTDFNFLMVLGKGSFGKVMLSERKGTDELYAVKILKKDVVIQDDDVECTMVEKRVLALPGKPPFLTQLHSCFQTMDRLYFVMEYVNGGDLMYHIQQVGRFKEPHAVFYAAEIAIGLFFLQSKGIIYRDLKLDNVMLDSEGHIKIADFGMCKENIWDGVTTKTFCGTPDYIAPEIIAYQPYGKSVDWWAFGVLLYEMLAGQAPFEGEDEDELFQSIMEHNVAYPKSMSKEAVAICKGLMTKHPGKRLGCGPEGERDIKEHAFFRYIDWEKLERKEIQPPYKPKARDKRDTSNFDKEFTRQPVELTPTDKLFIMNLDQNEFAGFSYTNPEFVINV

SMILES | inhibition [1] | inhibition [2] | inhibition [3] | inhibition [4] | inhibition [5] | inhibition [6] | inhibition [7] | inhibition [8] | inhibition [9] | inhibition [10] | inhibition [11] | inhibition [12] | inhibition [13] | inhibition [14] | inhibition [15] | inhibition [16] | inhibition [17] | inhibition [18] | inhibition [19] | inhibition [20]
CC(C)c1ccc(Nc2nccc(-c3cnn4ncccc34)n2)cc1 | 5.49% | 0.41% | -0.49% | 0.56% | 2.84% | 0.59% | 1.47% | 2.12% | 15.9% | 1.32% | 15.6% | 2.22% | 15.6% | 0.59% | 4.3% | 1.01% | 3.05% | 0.91% | 1.43% | 0.36%
Nc1nccc(-c2c(-c3ccc(F)cc3)ncn2CCCN2CCOCC2)n1 | 6.84% | 3.1% | 3.21% | 2.24% | 3.31% | 3.01% | 7.42% | 4.07% | 5.03% | 5.14% | 4.5% | 4.8% | 4.86% | 4.04% | 4.99% | 2.72% | 3.95% | 2.51% | 5.13% | 2.49%
